We go through ten molecules from PubChem BioAssay (NCI).

The panel holds about 83,000 compounds, 20% with a hit somewhere; the sample as a whole holds those more often.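 Step 1: grow cells in 96-well plates. Step 2: add test compound at a single concentration. Step 3: incubate 48 h. Step 4: record percent growth.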 A number with no mark means an inactive call. The source made the active and inactive calls. The calls were made as follows: active = growth percent below 10; inactive = the rest.

Assay in all cases: NCI-60 one-dose screen, 48 h (100 = growth as untreated, 0 = no growth, -100 = all killed)
For one assay, the system named is HT29 colon. The conditions noted are these: 10 µM unless noted.
The subject of another assay is SNB-75 CNS. The conditions noted are these: 10 µM unless noted.
For the next assay, the system named is SNB-19 CNS. The conditions noted are these: 10 µM unless noted.
For the next assay, the system named is U251 CNS. Particulars: 10 µM unless noted.
The next assay concerns PC-3 prostate. The conditions noted are these: 10 µM unless noted.
Another assay concerns SK-MEL-5 melanoma. The conditions noted are these: 10 µM unless noted.
In a further assay the test system is UACC-62 melanoma. Particulars: 10 µM unless noted.
The test system of a further assay is LOX IMVI melanoma. The conditions noted are these: 10 µM unless noted.
The next assay has as its system SK-MEL-28 melanoma. Particulars: 10 µM unless noted.
A further assay concerns EKVX NSCLC. Particulars: 10 µM unless noted.
A further assay has as its system SN12C renal. Particulars: 10 µM unless noted.
The next assay has as its system UO-31 renal. The conditions noted are these: 10 µM unless noted.
The next assay has as its system TK-10 renal. The conditions noted are these: 10 µM unless noted.
The subject of another assay is ACHN renal. Particulars: 10 µM unless noted.
The test system of another assay is CAKI-1 renal. Particulars: 10 µM unless noted.
The subject of a further assay is A498 renal. The conditions noted are these: 10 µM unless noted.
The subject of another assay is CCRF-CEM leukemia. Particulars: 10 µM unless noted.
A further assay relates to MOLT-4 leukemia. The conditions noted are these: 10 µM unless noted.
In the next assay the test system is SK-MEL-2 melanoma. The conditions noted are these: 10 µM.

Consider `Cn1cnc(-c2cc3nccc(Oc4ccc(NC(=S)NC(=O)Cc5ccccc5)cc4F)c3s2)c1`, for which the growth in the assay on HT29 colon was 62.6%; in the assay on SNB-75 CNS, 78.6%; with SNB-19 CNS, 96.6%; in the assay with U251 CNS, 79.7%; in the assay with PC-3 prostate, 81.3%; in the assay with SK-MEL-5 melanoma, 76.7%. The growth is 93.8% with UACC-62 melanoma; 94.5% in the assay on LOX IMVI melanoma; 98.3% in the assay with SK-MEL-28 melanoma; 109% in the assay with EKVX NSCLC; 54.1% in the assay with SN12C renal; 72.2% in the assay with UO-31 renal. Besides, the growth with TK-10 renal is 85.1%; in the assay with ACHN renal it was 80.4%; in the assay with CAKI-1 renal, 80.8%; in the assay on A498 renal, 62.9%; with CCRF-CEM leukemia it was 58.6%; in the assay with MOLT-4 leukemia, 69.4%.
As for `CN(C[C@@H]1COCCO1)S(=O)(=O)Nc1ccc2ccc3ncc(-c4cnn(C)c4)cc3c(=O)c2c1`, the growth is 51.3% in the assay on HT29 colon; 13.6% in the assay on SNB-75 CNS; 80.7% with SNB-19 CNS; 37.4% in the assay on U251 CNS; 45.6% in the assay on PC-3 prostate; 36% in the assay on SK-MEL-5 melanoma. The growth in the assay with UACC-62 melanoma was 36.2%; in the assay with LOX IMVI melanoma, 30.1%; in the assay with SK-MEL-28 melanoma, 59.7%; with EKVX NSCLC, 52.9%; in the assay with SN12C renal, 38.9%; with UO-31 renal it was 8.44% (active). The growth was 37.2% in the assay with TK-10 renal; 22.2% with ACHN renal; 7.99% (active) with CAKI-1 renal; -19% (active) in the assay on A498 renal; 34.9% with CCRF-CEM leukemia; 21.1% in the assay with MOLT-4 leukemia.
Consider `CNS(=O)(=O)Nc1nccc(Cc2c(C)c3ccc(Oc4ncccn4)cc3oc2=O)c1F`, for which the growth in the assay on HT29 colon was 10.4%; with SNB-75 CNS, 78.1%; in the assay on SNB-19 CNS it was 63.7%; with U251 CNS, 54.8%; in the assay with PC-3 prostate, 101%; in the assay on SK-MEL-5 melanoma, 23.1%. Further, the growth with UACC-62 melanoma is 4.49% (active); in the assay with LOX IMVI melanoma, 25.6%; with SK-MEL-28 melanoma, 8.61% (active); in the assay on EKVX NSCLC it was 55%; in the assay on SN12C renal it was 73.1%; in the assay with UO-31 renal, 53.8%. Moreover, the growth was 34.1% with TK-10 renal; 56.8% in the assay with ACHN renal; 44.7% in the assay on CAKI-1 renal; -17.2% (active) in the assay with A498 renal; 84.4% with CCRF-CEM leukemia; 76.2% with MOLT-4 leukemia.
On to `COc1ccc2c(CCCCC(c3ccccc3)c3ccccc3)c3[n+](cc2c1OC)CCc1cc2c(cc1-3)OCO2`, for which the growth in the assay on HT29 colon is -73.7% (active); in the assay on SNB-75 CNS, -74% (active); in the assay on SNB-19 CNS it was -65.2% (active); in the assay with U251 CNS it was -93.2% (active); in the assay on PC-3 prostate it was -75% (active); in the assay with SK-MEL-5 melanoma it was -99.5% (active). Besides, the growth is -63.6% (active) with UACC-62 melanoma; -100% (active) with LOX IMVI melanoma; -82.1% (active) in the assay with SK-MEL-28 melanoma; -70.4% (active) with SK-MEL-2 melanoma; -31.8% (active) in the assay with EKVX NSCLC; -77.7% (active) with SN12C renal. The growth is -42.1% (active) in the assay on UO-31 renal; -51% (active) with TK-10 renal; -19.1% (active) in the assay with ACHN renal; 16.6% with CAKI-1 renal; 5.53% (active) in the assay on CCRF-CEM leukemia; -20.7% (active) in the assay with MOLT-4 leukemia.
For `Cc1cnc(Nc2ccc(OCCN3CCCC3)cc2)nc1Nc1cccc(S(=O)(=O)NC(C)(C)C)c1`, the growth with HT29 colon is -41.8% (active); in the assay with SNB-75 CNS it was -97.9% (active); in the assay with SNB-19 CNS it was 21.3%; in the assay with U251 CNS, 15.9%; with PC-3 prostate, 20%; with SK-MEL-5 melanoma, -90.4% (active). Besides, the growth in the assay with UACC-62 melanoma is -23.1% (active); with LOX IMVI melanoma it was -79.4% (active); in the assay with SK-MEL-28 melanoma, -10.7% (active); with EKVX NSCLC it was 26.4%; in the assay on SN12C renal, 12.6%; with UO-31 renal, -96.3% (active). Further, the growth is -40% (active) in the assay on TK-10 renal; -40.8% (active) in the assay with ACHN renal; -95.3% (active) with A498 renal; 1.67% (active) in the assay with CCRF-CEM leukemia; 1.26% (active) in the assay with MOLT-4 leukemia.
Take `O=C(O)c1ccc(Nc2ncc3c(n2)-c2ccc(Cl)cc2C(c2c(F)cccc2F)=NC3)cc1`: the growth with HT29 colon was 30.2%; with SNB-75 CNS it was 48.8%; in the assay with SNB-19 CNS, 54.6%; with U251 CNS it was 42.5%; with PC-3 prostate it was 51.3%; in the assay with SK-MEL-5 melanoma, 60.6%. Besides, the growth is 51.6% with UACC-62 melanoma; 33% in the assay on LOX IMVI melanoma; 75.1% in the assay on SK-MEL-28 melanoma; 80.1% in the assay on EKVX NSCLC; 62.8% with SN12C renal; 41.8% in the assay with UO-31 renal. Moreover, the growth was 40.1% in the assay with TK-10 renal; 49% in the assay on ACHN renal; 47.6% in the assay with CAKI-1 renal; 25.3% in the assay on A498 renal; 36.6% with CCRF-CEM leukemia; 44.6% in the assay with MOLT-4 leukemia.
With `Cc1cc2c(-c3nc4ccccn4c3NC34CC5CC(CC(C5)C3)C4)c(O)c(O)cc2c(O)c1-c1c(C)cc2c(-c3nc4ccccn4c3NC34CC5CC(CC(C5)C3)C4)c(O)c(O)cc2c1O`, the growth with HT29 colon is 14.1%; with SNB-75 CNS it was 19.6%; in the assay with SNB-19 CNS it was 17.1%; in the assay with U251 CNS it was 6.36% (active); in the assay on PC-3 prostate it was 14.7%; with SK-MEL-5 melanoma, -57.7% (active). The growth in the assay with UACC-62 melanoma is 0.552% (active); in the assay with LOX IMVI melanoma it was 3.37% (active); in the assay with SK-MEL-28 melanoma it was 17.3%; with SK-MEL-2 melanoma it was -2.48% (active); in the assay on EKVX NSCLC, 5.97% (active); in the assay on SN12C renal, 15.9%. Moreover, the growth in the assay with UO-31 renal is -2.25% (active); in the assay on TK-10 renal it was 7.59% (active); in the assay on A498 renal, 10.8%; with CCRF-CEM leukemia it was 16.4%; in the assay on MOLT-4 leukemia, 8.13% (active).
For `Cc1csc(-c2nnc(Nc3ccc(Oc4ncccc4-c4ccnc(N)n4)cc3)c3ccccc23)c1`, the growth in the assay with HT29 colon was 10.1%; in the assay on SNB-75 CNS it was 61.9%; in the assay on SNB-19 CNS, 43.3%; with U251 CNS, 37.7%; in the assay on PC-3 prostate it was 59.9%; in the assay on SK-MEL-5 melanoma, 54.1%. Further, the growth is 21.1% with UACC-62 melanoma; 25.7% in the assay on LOX IMVI melanoma; 18.9% with SK-MEL-28 melanoma; 64.8% in the assay with EKVX NSCLC; 52.1% with SN12C renal; 32.4% with UO-31 renal. The growth with TK-10 renal is 39.7%; with ACHN renal, 38.8%; in the assay on CAKI-1 renal, 50.8%; with A498 renal, 56.1%; in the assay on CCRF-CEM leukemia it was 25.1%; in the assay with MOLT-4 leukemia, 32.3%.
`COc1ccc(-c2cc3c(oc2=O)-c2ccccc2OC3OC(C)=O)cc1` (stereo not drawn): the growth in the assay on HT29 colon is 81.1%; in the assay on SNB-75 CNS, 100%; in the assay on SNB-19 CNS, 98%; in the assay with U251 CNS, 89.4%; with PC-3 prostate, 89.2%; in the assay on SK-MEL-5 melanoma it was 98.2%. Further, the growth in the assay on UACC-62 melanoma is 81.8%; with LOX IMVI melanoma it was 98.2%; with SK-MEL-28 melanoma, 118%; with SK-MEL-2 melanoma it was 100%; in the assay with EKVX NSCLC, 73.2%; with SN12C renal, 91.5%. The growth in the assay with TK-10 renal is 104%; in the assay on ACHN renal it was 102%; with CAKI-1 renal, 113%; in the assay on A498 renal, 100%; in the assay on CCRF-CEM leukemia, -25.9% (active); in the assay on MOLT-4 leukemia it was 72.4%.
On to `Cc1nc(N)sc1-c1ccnc(Nc2ccc(N3CCOCC3)cc2)n1`, for which the growth was 25.5% in the assay with HT29 colon; -11% (active) in the assay on SNB-75 CNS; 29.9% in the assay with SNB-19 CNS; 27.9% in the assay with U251 CNS; 38.3% with PC-3 prostate; 70.8% in the assay on SK-MEL-5 melanoma. The growth with UACC-62 melanoma is 41.6%; in the assay with LOX IMVI melanoma, 29.6%; in the assay on SK-MEL-28 melanoma, 61.5%; in the assay with EKVX NSCLC it was 71.7%; in the assay with SN12C renal, 49.8%; with UO-31 renal it was 19.7%. Also, the growth with TK-10 renal was 39.9%; in the assay with ACHN renal, 29.7%; in the assay on CAKI-1 renal it was 20.8%; in the assay with A498 renal, 32.6%; in the assay on CCRF-CEM leukemia it was 23%; in the assay on MOLT-4 leukemia it was 13.8%.
